The supplement of paper PMC12494721
Structures can show the parent of a compound that is named as a salt.

How the values were obtained:
Settings in all cases: 20 µM; incubation time: 27 h, anaerobic, 37 °C;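 for the amine columns active = adjusted P below 0.05 in both replicates with a change the same way and a mean fold change under 0.8 or over 1.25; inactive = the rest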
[1] = system: Clostridium sporogenes DSM 1664; assay: growth (OD595) fold change vs plate DMSO controls (fold change (ratio)); higher = more growth
Method in brief: (§1)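 Each value is the mean of 2 biological replicates, and fold changes above 1.5 were set to NA. The underlying readings were taken at 595 nm from shaken anaerobic mGAM cultures in 96-well plates after 27 h at 37 °C. They were blank-subtracted, corrected for compound background using 20 µM compound solutions in water, and converted to OD with a calibration factor of 5. Growth is the fold change relative to the median of the plate DMSO controls.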

Escherichia coli IAI1 [2] = assay: as above
Method in brief: as §1

[3] = system: Klebsiella aerogenes DSM 30053; assay: as above
Method in brief: as §1

[4] = system: Ruminococcus gnavus DSM 108212; assay: as above
Method in brief: as §1

[5] = system: Klebsiella aerogenes DSM 30053; assay: fold change of Histamine concentration vs plate DMSO controls (fold change (ratio)); higher = more amine produced, active = hit call of the paper (significant change in both replicates, either direction)
Method in brief: (§2)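 Using LC–triple-quadrupole MS with dynamic MRM, amines were quantified against external calibration curves and corrected for drift within each batch. Samples were whole anaerobic mGAM cultures of four gut strains, grown 27 h at 37 °C from OD 0.1 before 1:1 dilution, extracted with cold acetonitrile/methanol containing 0.1% formic acid and centrifuged. Compounds were present at 20 µM final (sweeteners at 50 µM final). The numbers are fold changes versus plate DMSO controls, each the mean of 2 biological replicates.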

[6] = system: Clostridium sporogenes DSM 1664; assay: fold change of Tryptamine concentration vs plate DMSO controls (fold change (ratio)); higher = more amine produced, active = hit call of the paper (significant change in both replicates, either direction)
Method in brief: as §2

[7] = system: Ruminococcus gnavus DSM 108212; assay: as above
Method in brief: as §2

Escherichia coli IAI1 [8] = assay: fold change of Putrescine concentration vs plate DMSO controls (fold change (ratio)); higher = more amine produced, active = hit call of the paper (significant change in both replicates, either direction)
Method in brief: as §2

[9] = system: Klebsiella aerogenes DSM 30053; assay: as above
Method in brief: as §2

Escherichia coli IAI1 [10] = assay: fold change of Cadaverine concentration vs plate DMSO controls (fold change (ratio)); higher = more amine produced, active = hit call of the paper (significant change in both replicates, either direction)
Method in brief: as §2

[11] = system: Klebsiella aerogenes DSM 30053; assay: as above
Method in brief: as §2

[12] = system: Ruminococcus gnavus DSM 108212; assay: fold change of 2-Phenylethylamine concentration vs plate DMSO controls (fold change (ratio)); higher = more amine produced, active = hit call of the paper (significant change in both replicates, either direction)
Method in brief: as §2

Structure (SMILES)	growth [1]	growth (Escherichia coli IAI1 [2])	growth [3]	growth [4]	fold change of Histamine concentration [5]	fold change of Tryptamine concentration [6]	fold change of Tryptamine concentration [7]	fold change of Putrescine concentration (Escherichia coli IAI1 [8])	fold change of Putrescine concentration [9]	fold change of Cadaverine concentration (Escherichia coli IAI1 [10])	fold change of Cadaverine concentration [11]	fold change of 2-Phenylethylamine concentration [12]
O=[N+]([O-])O[C@@H]1CO[C@H]2[C@@H]1OC[C@@H]2O [Isosorbide mononitrate]	0.988	0.984	1.07	1.31	0.975 (inactive)	0.938 (inactive)	0.984 (inactive)	0.959 (inactive)	1.05 (inactive)	0.975 (inactive)	1.04 (inactive)	0.946 (inactive)
CN1[C@@H]2CC[C@H]1C[C@@H](OC1c3ccccc3CCc3ccccc31)C2 [Deptropine citrate]	0.826	1	0.992	0.954	1.06 (inactive)	1.17 (inactive)	0.877 (inactive)	1.04 (inactive)	1.02 (inactive)	1.11 (inactive)	0.999 (inactive)	0.928 (inactive)
CCC(C)(C)C(=O)OC1=C(c2ccc(Cl)cc2Cl)C(=O)OC12CCCCC2	1.09	1.08	1.01	1.05	0.967 (inactive)	1.05 (inactive)	1.03 (inactive)	1.02 (inactive)	0.996 (inactive)	0.997 (inactive)	1.03 (inactive)	1.05 (inactive)
C#CCOc1ccc(CCNC(=O)C(OCC#C)c2ccc(Cl)cc2)cc1OC (stereo not given)	1	1.06	1.03	0.954	0.95 (inactive)	0.986 (inactive)	0.989 (inactive)	1.05 (inactive)	1.01 (inactive)	0.933 (inactive)	1.01 (inactive)	0.964 (inactive)
CCC1(CC)C(=O)C=CNC1=O [Pyrithyldione]	0.889	0.977	1.04	0.877	1.03 (inactive)	0.966 (inactive)	1.02 (inactive)	1.01 (inactive)	1.03 (inactive)	1 (inactive)	1.02 (inactive)	0.996 (inactive)
COc1cc([C@@H]2c3cc4c(cc3[C@H](O)[C@H]3COC(=O)[C@H]23)OCO4)cc(OC)c1OC [Podophyllotoxin]	1.13	1.18	1.14	0.888	0.958 (inactive)	1.01 (inactive)	1.03 (inactive)	1.06 (inactive)	1.02 (inactive)	0.931 (inactive)	1.02 (inactive)	1.02 (inactive)
CCCCc1c(C)nc(NCC)nc1OS(=O)(=O)N(C)C	0.862	1.04	0.957	0.952	1.03 (inactive)	1.06 (inactive)	0.959 (inactive)	0.985 (inactive)	0.995 (inactive)	1.01 (inactive)	0.998 (inactive)	0.996 (inactive)
CN1C[C@H](CNC(=O)OCc2ccccc2)C[C@@H]2c3cccc4c3c(cn4C)C[C@H]21 [Metergoline]	1.1	1.09	1.03	1.03	0.987 (inactive)	0.943 (inactive)	0.94 (inactive)	1.04 (inactive)	0.996 (inactive)	1.08 (inactive)	1 (inactive)	0.967 (inactive)
C[C@]12CC[C@H]3[C@@H](CCC4=CC(=O)CC[C@@H]43)[C@@H]1CC[C@@H]2O [Nandrolone]	1.11	1.06	1.02	1.01	0.993 (inactive)	1.01 (inactive)	1.02 (inactive)	1.04 (inactive)	1 (inactive)	1 (inactive)	0.999 (inactive)	1.03 (inactive)
CC[N+]1(C)CCCC(OC(=O)C(O)(c2ccccc2)c2ccccc2)C1 (stereo not given) [Pipenzolate bromide]	0.938	0.997	0.994	1.05	0.982 (inactive)	0.957 (inactive)	0.956 (inactive)	1.06 (inactive)	1 (inactive)	0.988 (inactive)	1.01 (inactive)	0.926 (inactive)
CCOC(=O)CC(SP(=S)(OC)OC)C(=O)OCC (stereo not given)	0.873	1.03	1.01	0.941	0.998 (inactive)	1.06 (inactive)	1.02 (inactive)	1.01 (inactive)	0.994 (inactive)	0.997 (inactive)	0.993 (inactive)	1 (inactive)
CCCC(C)C1(CC)C(=O)NC(=O)NC1=O (stereo not given) [Pentobarbital]	1.06	1.08	0.979	0.814	1.07 (inactive)	0.993 (inactive)	1.02 (inactive)	1.1 (inactive)	1.02 (inactive)	1.01 (inactive)	0.988 (inactive)	1.04 (inactive)
O=C(O)COc1ccc(Cl)cc1Cl	0.956	1.01	1.07	1.22	0.958 (inactive)	1.02 (inactive)	0.967 (inactive)	1 (inactive)	1 (inactive)	0.996 (inactive)	1.01 (inactive)	0.929 (inactive)
CC1(C)C(C=C(Cl)Cl)C1C(=O)OCc1cccc(Oc2ccccc2)c1 (mixture of isomers)	0.957	0.993	1	1.07	1.01 (inactive)	1.05 (inactive)	1.03 (inactive)	1.04 (inactive)	0.995 (inactive)	1.06 (inactive)	1 (inactive)	1.02 (inactive)
CCCN(CCC)C(=O)SCc1ccccc1	1.02	1	1.03	0.973	1.04 (inactive)	1.02 (inactive)	0.923 (inactive)	1.02 (inactive)	1.01 (inactive)	0.995 (inactive)	0.993 (inactive)	0.897 (inactive)
CSc1nc(NC(C)C)nc(NC(C)C)n1	0.932	1.01	1.02	0.973	0.971 (inactive)	0.943 (inactive)	0.955 (inactive)	0.946 (inactive)	1.04 (inactive)	1.01 (inactive)	1.03 (inactive)	1 (inactive)
COC(=O)N(C(=O)N1CO[C@@]2(C(=O)OC)Cc3cc(Cl)ccc3C2=N1)c1ccc(OC(F)(F)F)cc1	1.15	0.998	0.992	0.903	0.975 (inactive)	1.03 (inactive)	1.03 (inactive)	0.945 (inactive)	0.915 (inactive)	0.907 (inactive)	1.03 (inactive)	0.986 (inactive)
NCCc1c[nH]c2ccc(O)cc12 [Serotonin hydrochloride]	0.937	0.985	0.99	0.934	1.1 (inactive)	1.02 (inactive)	1 (inactive)	0.993 (inactive)	1.08 (inactive)	1.06 (inactive)	1.06 (inactive)	0.93 (inactive)
CN(C)C(=O)Oc1ccc[n+](C)c1 [Pyridostigmine iodide]	1.02	0.975	1	0.901	1.05 (inactive)	0.975 (inactive)	1.01 (inactive)	0.993 (inactive)	0.98 (inactive)	1.01 (inactive)	1.03 (inactive)	1.02 (inactive)
C[C@@H]1CN([C@H]2CC[C@](C#N)(c3ccc(F)cc3)CC2)CC[C@]1(C(=O)O)c1ccccc1 [Levocabastine hydrochloride]	1.17	1.09	1.02	1.07	1.03 (inactive)	1.04 (inactive)	1 (inactive)	1.02 (inactive)	1 (inactive)	0.916 (inactive)	0.999 (inactive)	0.949 (inactive)
O=C(O)CNCP(=O)(O)O	0.851	1.02	0.976	0.965	1.03 (inactive)	0.931 (inactive)	0.98 (inactive)	0.961 (inactive)	1.02 (inactive)	0.991 (inactive)	1.03 (inactive)	0.966 (inactive)
C[C@]12C=CC(=O)C=C1CC[C@@H]1[C@@H]2CC[C@@]2(C)[C@H]1CC[C@]2(C)O [Methandrostenolone]	1.01	0.989	1	0.931	0.999 (inactive)	0.98 (inactive)	1.03 (inactive)	1.01 (inactive)	0.995 (inactive)	1.01 (inactive)	0.991 (inactive)	1.02 (inactive)
CCN(CC)N=O [NDEA (N-nitrosodiethylamine)]	1.13	1.04	1.09	1.04	0.928 (inactive)	1 (inactive)	1.01 (inactive)	1.01 (inactive)	0.999 (inactive)	1.03 (inactive)	1.01 (inactive)	1.01 (inactive)
C[C@]12CC[C@H](O)C[C@H]1CC[C@@H]1[C@@H]2CC[C@]2(C)[C@@H](C3=CC(=O)OC3)CC[C@]12O [Digitoxigenin]	1.02	1.02	0.986	1	1.06 (inactive)	1.05 (inactive)	1.02 (inactive)	1.03 (inactive)	1.01 (inactive)	1.01 (inactive)	0.989 (inactive)	1.03 (inactive)
N#Cc1nn(-c2c(Cl)cc(C(F)(F)F)cc2Cl)c(N)c1[S+]([O-])C(F)(F)F (stereo not given) [Fipronil]	1.26	1.11	1.1	1.28	0.947 (inactive)	1.05 (inactive)	1 (inactive)	1.03 (inactive)	0.981 (inactive)	1.01 (inactive)	1 (inactive)	1.04 (inactive)
